Measurements as given in PubChem BioAssay (NCATS).
Values joined by “and” are separate entries in the source; they are usually repeats but may differ in a detail not shown here. Identical values can stand only once. Records with an inconclusive call do not appear. Values without a mark were called inactive. Active and inactive are the calls of the source. Calls come from the whole dose curve; as a rule, active = well fitted cell-killing curve with a large enough effect; inconclusive = small, poorly fitted or top-dose-only effect, or effect the other way; inactive = no such curve, though single readings can be large or run the other way.

assay: Viability qHTS for spleen associated tyrosine kinase inhibitor (SYKi) drug resistant MV4-11 cells (AID 1963824); conditions: SYKi-resistant MV4-11 viability, CellTiter-Glo, 72 h; series mostly up to 45 µM; viability, % of control: at the top concentration; note: nearly all actives have a fitted effect of over 35% in size
Source text: Department of Medicine, Hematology/Oncology
University Hospital Frankfurt, Germany.
Trials have shown promising clinical activity of the selective SYK inhibitor entospletinib in patients with high expressing HOXA9/MEIS1 acute leukemias. As the development of resistance mechanisms is a common problem in the use of targeted drugs, we performed a chemical library screen to identify drug sensitivities in SYK inhibitor resistant AML cells. […] Glucocorticoids are potent immunosuppressants which work in part by inhibiting the transcription of cytokine genes.
Described herein is a viability screen to look for activity in the SYK inhibitor drug resistant cell line against four NCATS compound libraries (MIPE 5.0, NPC, NPACT, and Kinase) totaling 11372 compounds. Active hits were reacquired for confirmation and further secondary assay testing.
SEQUENCE No. (e.g., 1, 2, 3, etc.); […] (e.g., Cells, Incubation, Reagent, etc.); VALUE; DESCRIPTION.
1; Media; 2uL; white, solid-bottom Corning assay plate.
2; Compounds; 23nL; Echo acoustic dispenser.
3; Cell; 5uL; 500 cells per well.
4: Incubation; 72hr; 37 C, 5% CO2, 95% humidity.
5; Reagent; 3uL; CellTiter-Glo reagent (Promega).
6; Incubation; 10min; room temperature.
7; Detection; Luminescence; ViewLux plate reader (PerkinElmer).
NOTES (numbers refer to Sequence numbers above
1. Quantitative high-throughput screening (qHTS) of small molecule compounds was conducted on drug resistant SYKi MV4-11 cell line.
2. Twenty-three nanoliter of small molecule compounds were added to each assay plates using the Echo acoustic dispenser (Beckman Coulter).
3. Cells were seeded into the assay plates at a final density of 500 cells in 5uL of media per well using the Multidrop Combi dispenser.
4. Plates were covered with stainless steel gasketed lids and incubated for 72 hours at standard cell culture conditions.
5. Viability was assessed by adding 3uL of CellTiter-Glo detection reagent (Promega).
6. Plates were covered with gasket lids and incubated for 10 minutes at room temperature.
7. Luminescence was measured on a ViewLux plate reader (PerkinElmer).
Potency is the fitted concentration of half-maximal effect.

SMILES | Potency | viability, % of control
CN(C)C(=O)C(CCN1CCC(O)(c2ccc(Cl)cc2)CC1)(c1ccccc1)c1ccccc1 | 15 µM (active) and 10.5 µM (active) | 
C=C1[C@@H]2[C@H]3OC(=O)C(=C)[C@@H]3CC[C@@](C)(O)[C@@H]2C[C@@H]1O[C@@H]1O[C@H](CO)[C@@H](O)[C@H](O)[C@H]1O |  | 101% [at 17.3 µM]
Cc1cnc(NC(=O)Nc2cc(Br)c(C)cc2OC[C@@H]2CNCCO2)cn1 | 1.18 µM (active) | 
C/C(=N\O)c1ccc(OCC(=O)N2CCCCC2)cc1 |  | 86.2%
CCc1nc(-c2cccc(C)c2)c(-c2ccnc(NC(=O)c3ccccc3)c2)s1 | 20.6 µM (active) | 
COc1cccc(OC)c1-c1cc(C(=O)NC2(C(=O)O)C3CC4CC(C3)CC2C4)nn1-c1ccnc2cc(Cl)ccc12 (stereo not given) | 5.9 µM (active) | 
CN1C2CCC1CC(OC(=O)C(CO)c1ccccc1)C2 (stereo not given) |  | 99.4%
CO/N=C(/C(=O)N[C@@H]1C(=O)N2C(C(=O)O)=C(CSC(=O)c3ccco3)CS[C@H]12)c1csc(N)n1 | inactive | 
O=C(Nc1cccc(Cl)c1)Nc1ncc(CCNc2ncnc3ccsc23)s1 | 0.0326 µM (active) | 
C=C(C)[C@@H]1CC[C@]2(C(=O)O)CC[C@]3(C)C(CCC4[C@]5(C)C(CC[C@]43C)C(C)(C)[C@@H](O)[C@@H]5C(=O)O)C12 (stereo not given in full) |  | 87.1% [at 17.3 µM]
Cn1cc(-c2ccc(F)c(C(F)(F)F)c2)nc1C1CCN(c2ncnc3[nH]ncc23)CC1 |  | 59.8% [at 17.3 µM]
Cc1cc(Cl)ccc1OCCCC(=O)NO | 13.2 µM (active) | 
C/C(=C\CO)CC/C=C(\C)C(=O)O[C@H]1[C@H](OC2OC=C(C(=O)O)C3CCC(C)(O)C23)O[C@H](CO)[C@@H](O)[C@@H]1O (stereo not given in full) |  | 80.6% [at 17.3 µM]
COc1ccc(CCN(C)CCCOc2ccc(S(=O)(=O)c3[nH]c4ccccc4c3C(C)C)cc2)cc1OC | 6.61 µM (active) | 
Nc1ccc(O)c(C(=O)O)c1 |  | 93.8%
C[C@@H](O)[C@H](NC(=O)c1ccc(C#Cc2ccc(CN3CCOCC3)cc2)cc1)C(=O)NO | 23.1 µM (active) | 
O=C(c1ccc2nccnc2c1)N1CCCCC1 |  | 9.64%
CC(/C=C/C1(O)C(C)CC(O)CC1(C)C)OC1OC(CO)C(O)C(O)C1O (stereo not given) |  | 98.6%
Cc1cc(C(C)(C)C)cc(C)c1CC1=NCCN1 | 5.25 µM (active) | 
CC1(C)CCCC2(C)c3c4c(c(=O)oc(=O)c3=CCC12)=CCC1C(C)(C)CCCC41C (stereo not given) |  | 67% [at 17.3 µM]

SMILES | Potency | viability, % of control
CC(=O)O[C@@H]1[C@@H](O)[C@H](O[C@@H]2[C@@H](O)[C@@H](O)[C@H](O[C@H]3[C@H](O[C@H]4[C@H](O[C@H]5CC[C@@]6(C)C(CC[C@]7(C)C6CC=C6[C@@H]8CC(C)(C)CC[C@]8(C(=O)O)CC[C@]67C)[C@]5(C)CO)O[C@H](CO)[C@@H](O)[C@@H]4O)OC[C@@H](O)[C@@H]3O)O[C@H]2C)OC[C@H]1O (stereo not given in full) | 3.9 µM (active) | 
O=C1Nc2ccc(Cl)cc2[C@@](C#CC2CC2)(C(F)(F)F)O1 | 13.2 µM (active) and 5.8 µM (active) | 
COc1ccc(COc2ccc(Cc3cnc(N)nc3N)cc2OC)cc1 | 7.31 µM (active) | 
CC(C)(O)C1CC=C(C(=O)OC[C@H]2O[C@@H](OC(=O)C3=CCC(C(C)(C)O)CC3)[C@H](O)[C@@H](O)[C@@H]2O)CC1 (stereo not given in full) |  | 87.7% [at 17.3 µM]
CCCN(CCC)C(=O)C1=Cc2ccc(-c3ccc(C(=O)N4CCCC4)cc3)cc2N=C(N)C1 | 4.17 µM (active) | 
O=C(Nc1ccn(Cc2c(F)cccc2C(F)(F)F)n1)c1c(F)cccc1F |  | 91.5% [at 9.25 µM]
COc1cc(Br)c(Nc2nc(-c3c(C)nc4ncccn34)cs2)c(Br)c1 | 1.16 µM (active) | 
C[C@@]12C[C@]3(O)O[C@H](O1)[C@]1(COC(=O)c4ccccc4)[C@H]3C[C@@]12O[C@@H]1O[C@H](COC(=O)c2ccccc2)[C@@H](O)[C@H](O)[C@H]1O |  | 77% [at 17.3 µM]
Oc1cccc(Nc2ccnc3[nH]c4ccccc4c23)c1 | 2.31 µM (active) | 
CN(CCOc1ccc(NS(C)(=O)=O)cc1)CCc1ccc(NS(C)(=O)=O)cc1 | inactive | 
N#C/C(=C(\N)Sc1ccc(N)cc1)c1ccccc1C(F)(F)F | 7.31 µM (active) | 
O=C(CC(c1ccccc1)c1ccccc1)N1CCN(C(c2ccccc2)c2ccccc2)CC1 | 10.3 µM (active) | 
CC(=O)OC[C@@]12C(=O)C[C@@H](C)[C@]3(C[C@@H](c4ccoc4)O[C@H]3OC(C)=O)[C@H]1CCC[C@]21CO1 |  | 63.4% [at 17.3 µM]
O=C(Nc1nc2cccc(-c3ccc(CN4CCS(=O)(=O)CC4)cc3)n2n1)C1CC1 | 2.91 µM (active) and 7.42 µM (active) | 
C=C1C(=O)OC2/C=C(/C)CC/C=C(/C)CCC12 (stereo not given) | 5.25 µM (active) | 
C/C=C(/C(=C/C)c1ccc(O)cc1)c1ccc(O)cc1 | 14.8 µM (active) | 
COC(=N)c1nc2ccc3ncnc(Nc4ccc(F)cc4Br)c3c2s1 | 0.82 µM (active) | 
C=C1CC[C@@H]2C(C)(C)CCC[C@@]2(C)[C@@H]1CC/C(=C/C(=O)OC)COC(C)=O |  | 71.8%
CC(=O)OCC1=C[C@@H]2OC(=O)C3=CO[C@@H](O[C@@H]4O[C@H](CO)[C@@H](O)[C@H](O)[C@H]4O)[C@H]1[C@@H]32 |  | 74.7% [at 17.3 µM]
Cc1ccc(NC(=O)C(C)C)cc1C1CCN(Cc2ccc(Oc3ccc(F)c(F)c3)cc2)CC1 | 4.61 µM (active) | 
